# Compounds without any hit were thinned out: in the full panel of roughly 79,000, 15% have a hit. Unmarked numbers belong to inactive results. Activity calls are given as the source filed them. No stated cut-off is given here; in the data, active means growth inhibition above about 70%; inactive means the rest.
# Experiment: NCI Yeast Anticancer Drug Screen. Data for the bub3 strain (AID 167)
# Conditions: S. cerevisiae bub3 mutant strain, at 50.0 µM, active compounds read high
# Outline: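 Screening used yeast with an engineered genetic alteration affecting cell cycle control. Compound-exposed cultures were compared with vehicle cultures, and reduced growth was taken as inhibition.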
row,SMILES,growth inhibition
1,CC(=O)Oc1ccccc1C#CC(=O)O,-0.7%
2,COc1ccc(C(O)(CCN2CCOCC2)c2ccc3c(c2)OCO3)cc1 (stereo not given),8.6%
3,O=C(CCn1[nH]c(=O)c(Cl)c(Cl)c1=O)NNC(=O)C[n+]1ccccc1,-7.05%
4,Cc1ccc(S(=O)c2ccccc2[N+](=O)[O-])cc1 (stereo not given),-0.6%
5,O=[N+]([O-])c1c(Nc2ccccc2)ncnc1Nc1ccccc1,-10.6%
6,CCCCNC(C)(C)CSS(=O)(=O)O,4.1%
7,O=C1OC(/C=C/c2ccccc2)=NC/1=C\c1ccccc1O,0.7%
8,CC(O)CCNc1nnc2c3ccccc3n(C)c2n1 (stereo not given),5.3%
9,CC(C(=O)O)C(=O)NNc1ccccc1 (stereo not given),-2.1%
10,CN1CCS(=O)(=O)C2CCCCC2C1=O (stereo not given),10.5%
11,Oc1ccccc1C=NCCCN=Cc1ccccc1O,48.8%
12,COc1cccc(C2c3cc4c(cc3OC(C)(O)C2C)OCO4)c1OC (stereo not given),24.8%
13,CC1(C)CCCCC1=O,26.1%
14,CCC(O)C(CC)CC (stereo not given),-10.2%
15,CCO[Si](C)(CCC#N)OCC,-31.6%
16,Cc1cccc(Cl)c1NC1=NCCN1C(=O)CC(=O)c1ccccc1,2.05%
17,CC12C=C[C@]3(CC[C@@H]4[C@@](C)(CO)CCC[C@]4(C)C3CC1)C2 (stereo not given in full),15.3%
18,CC(NC(=O)c1ccccc1)c1ccc[nH]1 (stereo not given),-25.6%
19,Cc1cccc(C2=C/C(=C(\SS/C(C(=O)c3ccc(OCC(=O)O)c(Cl)c3Cl)=C3\C=C(c4cccc(C)c4)SS3)C(=O)c3ccc(OCC(=O)O)c(Cl)c3Cl)SS2)c1,-5.15%
20,O=S(=O)(/C=C/c1ccc(Cl)cc1Cl)Cc1ccccc1CS(=O)(=O)/C=C/c1ccc(Cl)cc1Cl,6.95%

row,SMILES,growth inhibition
1,Cc1c2ccccc2c(CN2CC(O)CC2C(=O)O)c2ccccc12 (stereo not given),51.8%
2,CC(CCC(=O)O)(CCC(=O)O)[N+](=O)[O-],12.6%
3,CCCCCCCCCCCCCCCC(=O)NOCc1cscn1,-12.8%
4,COC(=O)c1ccc(C(=O)OC)c(N)c1,3.95%
5,CCCCCCN(CCCCCC)CC(O)c1c(Cl)ccc2ccccc12 (stereo not given),96.4% (active)
6,CCS(=O)(=O)CCNC(=O)NS(=O)(=O)c1ccc(C)cc1,7.7%
7,O=C1CN(C=C2C(=O)NC(=O)NC2=O)C(=S)N1,-22.3%
8,NC(=O)c1[nH]c(COCCO)nc1N,7.05%
9,CC(=O)SC1CC(=O)OC1=O (stereo not given),0.2%
10,CSC1NC(c2ccc(Cl)cc2)=C(C#N)C(=O)N1C1OCC(OC(C)=O)C(OC(C)=O)C1OC(C)=O (stereo not given),-8.6%
11,Cc1ccc(C)c(NC(=O)NC(C)C)c1,-5.3%
12,Cc1ccc(N=Nc2cc(C)c(N)cc2N)c(S(=O)(=O)O)c1,3.45%
13,CN(C)CC1CCC(CN(C)C)C1=NO (stereo not given),-1.5%
14,CC(C)C(=O)NCc1ccccc1Sc1ccccc1CNC(=O)C(C)C,1.4%
15,CCOC(=O)N1CN(C(=O)OCC)CN(C(=O)OCC)C1,29.4%
16,OCC1(CO)CCCO1,-0.4%
17,CCCCOP(=O)(OCCCC)/C(C#N)=C/c1ccc(C)o1,-4.7%
18,CN1CCCC2C3=CC=C4CC(O)CCC4(C)C3CCC21C (stereo not given),23.9%
19,c1ccc(C(Sc2ncnc3nc[nH]c23)c2ccccc2)cc1,18.1%
20,C=CCOc1ccc2cc(Br)ccc2c1,4.4%

# Experiment: NCI Yeast Anticancer Drug Screen. Data for the mlh1 rad18 strain (AID 175)
# Conditions: S. cerevisiae mlh1 rad18 strain growth inhibition; at 50.0 µM; active compounds read high
# Outline: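 Inhibition values reflect reduced growth of mutant yeast versus vehicle-treated controls following compound exposure; the mutations affect DNA damage repair.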
row,SMILES,growth inhibition
1,CC(=O)Oc1ccccc1C#CC(=O)O,15.4%
2,COc1ccc(C(O)(CCN2CCOCC2)c2ccc3c(c2)OCO3)cc1 (stereo not given),-0.3%
3,O=C(CCn1[nH]c(=O)c(Cl)c(Cl)c1=O)NNC(=O)C[n+]1ccccc1,-25.1%
4,Cc1ccc(S(=O)c2ccccc2[N+](=O)[O-])cc1 (stereo not given),-2%
5,O=[N+]([O-])c1c(Nc2ccccc2)ncnc1Nc1ccccc1,1.05%
6,CCCCNC(C)(C)CSS(=O)(=O)O,-14.6%
7,O=C1OC(/C=C/c2ccccc2)=NC/1=C\c1ccccc1O,6.6%
8,CC(O)CCNc1nnc2c3ccccc3n(C)c2n1 (stereo not given),-16.2%
9,CC(C(=O)O)C(=O)NNc1ccccc1 (stereo not given),-16.4%
10,CN1CCS(=O)(=O)C2CCCCC2C1=O (stereo not given),1.1%
11,Oc1ccccc1C=NCCCN=Cc1ccccc1O,21.5%
12,COc1cccc(C2c3cc4c(cc3OC(C)(O)C2C)OCO4)c1OC (stereo not given),21.6%
13,CC1(C)CCCCC1=O,-14.3%
14,CCC(O)C(CC)CC (stereo not given),14.9%
15,CCO[Si](C)(CCC#N)OCC,4.75%
16,Cc1cccc(Cl)c1NC1=NCCN1C(=O)CC(=O)c1ccccc1,32.7%
17,CC12C=C[C@]3(CC[C@@H]4[C@@](C)(CO)CCC[C@]4(C)C3CC1)C2 (stereo not given in full),7.6%
18,CC(NC(=O)c1ccccc1)c1ccc[nH]1 (stereo not given),-0.15%
19,Cc1cccc(C2=C/C(=C(\SS/C(C(=O)c3ccc(OCC(=O)O)c(Cl)c3Cl)=C3\C=C(c4cccc(C)c4)SS3)C(=O)c3ccc(OCC(=O)O)c(Cl)c3Cl)SS2)c1,-10.7%
20,O=S(=O)(/C=C/c1ccc(Cl)cc1Cl)Cc1ccccc1CS(=O)(=O)/C=C/c1ccc(Cl)cc1Cl,-9.15%

row,SMILES,growth inhibition
1,Cc1c2ccccc2c(CN2CC(O)CC2C(=O)O)c2ccccc12 (stereo not given),93.8% (active)
2,CC(CCC(=O)O)(CCC(=O)O)[N+](=O)[O-],-8.8%
3,CCCCCCCCCCCCCCCC(=O)NOCc1cscn1,6.1%
4,COC(=O)c1ccc(C(=O)OC)c(N)c1,0.5%
5,CCCCCCN(CCCCCC)CC(O)c1c(Cl)ccc2ccccc12 (stereo not given),98.5% (active)
6,CCS(=O)(=O)CCNC(=O)NS(=O)(=O)c1ccc(C)cc1,0.9%
7,O=C1CN(C=C2C(=O)NC(=O)NC2=O)C(=S)N1,-71.2%
8,NC(=O)c1[nH]c(COCCO)nc1N,22.4%
9,CC(=O)SC1CC(=O)OC1=O (stereo not given),7.85%
10,CSC1NC(c2ccc(Cl)cc2)=C(C#N)C(=O)N1C1OCC(OC(C)=O)C(OC(C)=O)C1OC(C)=O (stereo not given),-8.8%
11,Cc1ccc(C)c(NC(=O)NC(C)C)c1,-0.35%
12,Cc1ccc(N=Nc2cc(C)c(N)cc2N)c(S(=O)(=O)O)c1,-24.5%
13,CN(C)CC1CCC(CN(C)C)C1=NO (stereo not given),6.45%
14,CC(C)C(=O)NCc1ccccc1Sc1ccccc1CNC(=O)C(C)C,-0.7%
15,CCOC(=O)N1CN(C(=O)OCC)CN(C(=O)OCC)C1,-5.45%
16,OCC1(CO)CCCO1,2.55%
17,CCCCOP(=O)(OCCCC)/C(C#N)=C/c1ccc(C)o1,10.1%
18,CN1CCCC2C3=CC=C4CC(O)CCC4(C)C3CCC21C (stereo not given),35.5%
19,c1ccc(C(Sc2ncnc3nc[nH]c23)c2ccccc2)cc1,0.1%
20,C=CCOc1ccc2cc(Br)ccc2c1,14.9%
